# ChEMBL document CHEMBL3988442, “University of Dundee, Small-Polar-MMV Screening Library” (2021)
# The campaign covered roughly 53,000 compounds. About 900 (1.7%) showed an effect of 50% or more. Shown is part of a subset that was picked to be rich in strong results.
# Tested on: Mycobacterium tuberculosis
# Experiment: Cornell - Phenotypic assay to identify agents that inhibit growth of Mycobacterium tuberculosis
# Format: functional
# Parameters: scale not given: direction of the effect not stated beside the values
# Conditions: 10 mM as filed; unlikely as a test dose
row,Compound,Percent Effect [%]
1,CNc1[nH]nc(N)c1C(=O)Nc1ccccc1,-18.4
2,O=C(NCCC1=CCCCC1)c1cc(-c2ccc(O)cc2)n[nH]1,22.09
3,Cc1ccc(CN(CC(=O)NC2CCOCC2)c2ccc(F)cc2)o1,92.31
4,Cc1ccnn1CCC(=O)N1CCCC[C@@]2(C)[C@@H]1CCC(=O)N2C,-72.7
5,COCc1nc2c(o1)CN(C(=O)NCc1ccccc1)C2,-49.74
6,CS(=O)(=O)c1cccc(OCC(=O)N2CCCC2c2ccc[nH]2)c1 (stereo unspecified),58.54
7,Cc1cc(NC(=O)Cc2ccccc2O)cnc1N1CCCCC1,28.35
8,Cc1cc(-c2cnc(NCc3ccc4c(c3)OCO4)nc2C(C)C)on1,24.22
9,Cc1c(CN2CCCCC2)c(O)n(CCO)c(=O)c1C#N,38.65
10,CC(C)c1noc(C[S+]([O-])CC(=O)Nc2ccc(F)c(F)c2)n1 (stereo unspecified),60.65
11,O=C(COCC1CC1)Nc1ncccc1O,-3.464
12,COc1ccnc(N2Cc3cnc(C(C)(C)C)nc3C2)n1,15.27
13,Cc1ccccc1CCCN1CCS(=O)(=O)CC1C (stereo unspecified),46.6
14,Cc1occc1C(=O)N1CCC2(CC1)CN(c1ccccn1)CCO2.O=C(O)C(F)(F)F,15.62
15,O=C1CCNc2cc3c(cc2CN1CC1CC1)OCO3,-9.17
16,CCSCCNc1nc(-c2ccccn2)nc2c1c(C)nn2C,51.67
17,COCCN1C[C@@H](c2ccccc2)[C@@]2(CCN(CC(=O)N(C)C)C2=O)C1.O=C(O)C(F)(F)F,13.65
18,Fc1ccccc1CC1CCN(Cc2cscn2)CC1,30.5
19,COCCNC(=O)c1ccc2ccc(N3CCN(CC4CC4)CC3)n2c1,-16.88
20,CC(=O)Nc1ccc(F)c(S(=O)(=O)NC(C)(C)C)c1,40.62
21,Cc1ncc2c(n1)CCCC2NC(=O)c1ccc(Cn2cccn2)cc1 (stereo unspecified),-3.537
22,Cc1ccccc1CSc1ncc(Br)c(C(=O)O)n1,12.49

row,Compound,Percent Effect [%]
1,CC(C)(C)c1csc(CCNC(=O)C(c2ccccc2)n2cnnn2)n1 (stereo unspecified),11.39
2,CCc1ccccc1NC(=O)NCc1nnc(SC)n1C,-6.778
3,Cc1cnc(C(=O)N2CCN(c3ncc4c(n3)CCOC4)CC2)cn1,56.71
4,CCOC(=O)[C@]12CCCN(Cc3cccs3)C[C@H]1CN(CCOC)C2.O=C(O)C(F)(F)F.O=C(O)C(F)(F)F,11.02
5,COc1ccc(OCc2cc(C(=O)N3CCSCC3)n[nH]2)c(Cl)c1,54.8
6,O=C(NCCC(O)c1ccoc1)Nc1cccs1 (stereo unspecified),106.1
7,Cc1ccc([C@]2(O)CC[C@H]3CN(Cc4cccc(F)c4F)C[C@H]32)nc1.O=C(O)CC(O)(CC(=O)O)C(=O)O,-20.35
8,COc1cccc(/C=C/CCN2CCC(C(=O)N3CCCC3)CC2)c1,9.134
9,Cc1nc(N)cc(N2CCCC(COc3cccc(F)c3)C2)n1 (stereo unspecified),43.67
10,c1cncc(-c2nc3c(c(NCC4(c5ccncc5)CC4)n2)CCC3)c1,21.3
11,O=S(=O)(NCCCn1cncn1)c1ccc2c(c1)CCC2,-2.394
12,O=C(N[C@H]1CN(c2nc(CO)cs2)C[C@@H]1C1CC1)C1CCCCC1,56.52
13,COCCCN(Cc1ccccn1)S(=O)(=O)c1ccc(OC)cc1,-5.527
14,COc1ccccc1CCNC(=O)C1CCC(Cn2cnnn2)CC1 (stereo unspecified),3.007
15,N#Cc1nc(COc2ccc3c(c2)OCO3)oc1NC1CC1,0.1825
16,COC(=O)[C@@H](NC(=O)c1coc(COc2cccc(F)c2)n1)C(C)C,30.38
17,Cn1ccc(-c2cc(C(=O)N3CCOCC3)c3ccccn23)n1,-21.75
18,COc1cccc(S(=O)(=O)CCN2CCCN(C(C)=O)CC2)c1,16.19
19,CN1CCN(Cc2cn3c(n2)CN(Cc2ccncc2)CC3)CC1,-19.75
20,CC1CN(c2ccc(CNC(=O)NCCO)cn2)CCO1 (stereo unspecified),2.175
21,CCCN1CCN(Cc2cc3cc(OCC)ccc3[nH]c2=O)CC1,16.06
22,O=C(NC1CCC1)C1=NOC2(CCN(Cc3ccccc3)C2)C1 (stereo unspecified),-9.005

row,Compound,Percent Effect [%]
1,Cc1ccc(-c2nc(CN3C[C@@H](C)NC[C@@H]3C)c(C)o2)s1,12.13
2,CC(C)NC(=O)[C@H](C)NC(=O)N1CCN(c2ccc(Cl)cc2)CC1,-2.997
3,Fc1ccc(OC2CCN(CCn3cncn3)CC2)cc1,21.61
4,COc1cc(CNc2ccc(Cl)cc2)ccc1OCC(=O)O,-3.069
5,Cc1cccc(CN2CCC3(CCC(C(=O)N(C)C)O3)CC2)n1 (stereo unspecified),35.49
6,COc1ccccc1NCC(=O)NCc1scnc1C,3.418
7,CC(Cn1cccn1)NCc1csc(-c2ccc3c(c2)OCO3)n1 (stereo unspecified),59.29
8,COc1ccccc1CNC(=O)CN(C)C(C)c1ccncn1 (stereo unspecified),1.408
9,CNC(=O)[C@@H]1CC[C@@H]2[C@@H](CCN2Cc2ccccc2F)O1.O=C(O)C(F)(F)F,-11.16
10,CN1CCC(N(CCc2ccccc2)C(=O)COCC2CCCO2)CC1 (stereo unspecified),41.94
11,COCCN1CCC(CNC(=O)C2(c3ccc(Br)cc3)CCCC2)C1 (stereo unspecified),15.91
12,CCOc1cccc2c1OCC(C(=O)NC(C)Cn1cccn1)=C2 (stereo unspecified),7.345
13,Cc1[nH]/c(=N\C(=O)c2csc(NCC(C)C)n2)sc1C,105.2
14,COc1cncc(-n2nc(C)c(CC(C)=O)c2C)c1,14.09
15,CN1CCCC(c2nccnc2-c2cccc(C(F)(F)F)c2)C1 (stereo unspecified),32.41
16,Cc1ccc(Oc2c(F)cccc2OC[C@@H](N)CC(C)C)cc1,106.4
17,CCN1CCc2nc(N3CCOCC3)nc(NC(C)C)c2C1,16.58
18,CCc1c(C)nc2cc(C3CCN(Cc4ccc(F)cc4)C3)nn2c1O (stereo unspecified),-30.4
19,COCc1cccc(NCc2cccnc2)c1,-54.85
20,CCCN(CC1CC1)C(=O)Nc1ccc(N2CCSCC2)cc1C,108.2
21,Cc1cc2cccc(NC(=O)N3CCC(N4CCSCC4)CC3)c2o1,26.32
22,COC(=O)c1cccc(CN(C)C(C)c2ccccn2)c1 (stereo unspecified),21.51
